From PubChem
SF-1 inh: inhibitors of human nuclear receptor SF-1 | AID 525 | inhibition, % at 10 µM | Q13285 | CHO-K1 Gal4-SF-1 LBD luciferase reporter | 0.55% of 65,000 active;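 active = inhibition above the mean inhibition of all tested compounds plus 3 SD, cut at about 48% in these data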;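 also: 0% = SF-1 transfected cells with DMSO and 100% = mock-transfected cells lacking SF-1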
Target sequence (Q13285 whole entry, looked up, the tested form may be a part): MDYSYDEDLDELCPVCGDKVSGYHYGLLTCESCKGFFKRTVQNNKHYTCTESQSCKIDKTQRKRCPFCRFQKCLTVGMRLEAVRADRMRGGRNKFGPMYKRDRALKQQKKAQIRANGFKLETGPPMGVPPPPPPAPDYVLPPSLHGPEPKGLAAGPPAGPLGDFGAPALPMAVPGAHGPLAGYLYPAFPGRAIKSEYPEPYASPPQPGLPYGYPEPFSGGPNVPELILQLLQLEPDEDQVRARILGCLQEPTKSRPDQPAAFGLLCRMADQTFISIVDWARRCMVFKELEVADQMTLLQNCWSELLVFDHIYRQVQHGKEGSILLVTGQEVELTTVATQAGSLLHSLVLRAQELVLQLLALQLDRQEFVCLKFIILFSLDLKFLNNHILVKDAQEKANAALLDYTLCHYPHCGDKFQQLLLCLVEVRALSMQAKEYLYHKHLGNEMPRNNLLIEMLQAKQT
An asterisk follows results filed as active. The entries come from a sample that favours hits as a whole.

SMILES	SF-1 inh
C[C@]12CCC(=O)C=C1CCC1C2CC[C@@]2(C)C1CC[C@@]2(O)CC#N (some centres not stated)	-14.5
CN1CCN(C(=O)COc2ccc(-c3nc4ccccc4s3)cc2)CC1	70.9*
C=CCn1c(O)c(C(C)=Nc2ccc(C(=O)OCC)cc2)c(=O)[nH]c1=O	4.4
COC(=O)c1ccc(N2C(=O)CC(N3CCC(n4c(=O)[nH]c5ccccc54)CC3)C2=O)cc1 (configuration not stated)	53.6*
CC(C(N)=O)N1CC(c2ccccc2)CC1=O (configuration not stated)	-11.8
CCCCn1c(O)c(C=NCCCN(CC)CC)c(=O)[nH]c1=O	4.1
Cc1cccc(N2CCc3c2nc2ccccc2c3N)c1	5.7
COc1ccc(C2C(C(=O)N3CCC4(CC3)OCCO4)c3cc(OC)c(OC)cc3C(=O)N2C)cc1 (configuration not stated)	12.1
CCC(=NCC1CCCO1)c1c(O)[nH]c(=O)[nH]c1=O (configuration not stated)	-1.8
Cc1ccc2cc3cc(C(=O)N4CCC5(CC4)OCCO5)oc3nc2c1	-12.6
C=CCOC(=O)C1=C(C)OC(N)=C(C#N)[C@@]12C(=O)N(CC(N)=O)c1ccccc12	-1.5
COC(=O)N(c1ccccc1)P1(=S)OCCO1	-7.9
Cn1ncnc2c(=O)n(C)c(=O)nc1-2	96.5*
CCOP1(=S)Oc2cc3c(cc2C(C(=O)OC)(C(F)(F)F)O1)OCO3 (configuration not stated)	-1.2
Cc1c2ccncc2c(C)c2c1[nH]c1ccccc12	76.5*
CCOc1cc2[nH]c(=S)n(CCCC(=O)N3CCC4(CC3)OCCO4)c(=O)c2cc1OCC	-4.4
OC1(c2ccc(F)cc2)CC2CCC(C1)N2Cc1nnnn1C1CCCCC1 (configuration not stated)	-14.3
COCCn1cc(C(=O)N2CCC3(CC2)OCCO3)c2c3ccccc3n(C)c2c1=O	-0.6
CN1C(=O)C(C2(C#N)CCCCC2)C(=O)N(C)C1=O	-13.1
COc1cccc(-c2cc(C(F)(F)F)n3nc(C(=O)N4CCC5(CC4)OCCO5)cc3n2)c1	-1.5
CCCCn1c(O)c(C=NCCN2CCCCC2)c(=O)[nH]c1=O	1.4
CC(C)NS(=O)(=O)c1ccc(OCC(=O)N2CCN(Cc3ccccc3)CC2)c(Cl)c1	17.3
C[C@@]1(CO)[C@H](O)CC[C@@]2(C)[C@H]1CC[C@H]1C[C@@H]3C[C@@]12CC[C@]3(O)CO	83.7*
O=P(CN1CCN(c2ccccc2)CC1)(N1CCCCC1)N1CCCCC1	33.1
O=C1C2CCN(CC2)[C@@H]1Cc1ccc2ccccc2c1O	-6.6
